# Only some compounds are listed: those with a hit (about 4% of all), similar ones and a draw of the others.
# MITF TRPM1 inh – inhibitors of MITF-dependent TRPM1 promoter reporter, primary screen, cell-based, SK-MEL-5, single point, luciferase; AID 488899, 2010; SK-MEL-5 TRPM1 promoter luciferase, 24 h; inhibition, % at 12.5 µM; hit rate 0.83% among 330,000;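 active means mean inhibition across replicates of 60% or more, whatever share of single replicates reaches that level; inconclusive means some that reach 60%, reason not given; inactive means mean inhibition across replicates below 60%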
# MITF TRPM1 HTS – activators of MITF-driven TRPM1 promoter reporter, primary screen, cell-based, SK-MEL-5, luciferase, single point; SK-MEL-5 TRPM1-promoter luciferase, 24 h; % of positive control, neutral wells = 0; activation, % at 12.5 µM; hit rate 0.75% among 300,000;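 active means mean activation of at least 80% with every replicate also reaching 80%; inconclusive means mean reaches 80% but some replicate falls short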;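 further: 0% = neutral control wells and 100% = parthenolide positive control wells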
# Statin myotox sup – suppressors of statin myotoxicity in C2C12 myotubes, primary screen, cell-based, single point, plate reader; hit rate 0.78% among 330,000; C2C12 myotubes + simvastatin, ATP luminescence, 48 h; scaled: DMSO 0, geranylgeraniol control 100; AID 602340, 2012; rescue of ATP level, % at 7.49 µM;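 active means mean ATP rescue above about 67%, or every replicate alone reaching that limit, limit read from the data, passing the limit was not always enough; inconclusive means no clear call, values can overlap the other calls; inactive means mean under the limit and some replicate under it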;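 further: myotubes were challenged with 10 µM simvastatin during compound exposure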
# Wnt act – Wnt/beta-catenin pathway activators, primary screen, cell-based, plate reader, single point | activation, % at 9.35 µM | hit rate 1.2% among 300,000 | AID 743398, 2014 | Wnt/beta-catenin reporter cell assay, activator; in the data active means activation above about 30%, passing the limit was not always enough; inconclusive means no clear call, values can overlap the other calls;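 further: 0% = neutral control wells and 100% = positive control wells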
# LMP1 NFkB inh – EBV LMP1-driven NF-kappaB luciferase reporter inhibitors, primary screen, cell-based, luminescence, single point; LMP1-induced NF-kappaB luciferase reporter cells; inhibition, % at 12.5 µM; hit rate 0.69% among 350,000; in the data active means inhibition above about 41%; inconclusive means no clear call, values can overlap the other calls;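 further: 0% = neutral control wells and 100% = reference inhibitor control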
# esBAF inh – Bmi1 luciferase reporter increase in mESCs, primary screen, esBAF inhibitor project, mouse ES cells, Bmi1 luciferase knock-in, single point. 24 h; 100% = twice the neutral-well signal. reporter increase, % at 12.5 µM. hit rate 2% among 350,000. AID 602393, 2012; in the data active means activation above about 40%; inconclusive means no clear call, values can overlap the other calls;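 further: 0% = median of the plate's neutral control wells and 100% = double that signal; a rise in the Bmi1 reporter signal indicates esBAF inhibition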
# Ring1 derepress – Ring1 mRNA increase in mouse ESCs, confirmation, esBAF inhibitor project, cell-based, mouse ESC, RT-qPCR, cherry-pick; AID 743176, 2013; shares compounds with esBAF inh; 550 tested, under 10 active; fold change at 33 µM; mouse ESC E14, Ring1 mRNA RT-qPCR fold change;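 active means Ring1 gene expression raised more than 2-fold over untreated cells in both replicates at either tested dose; inconclusive means only one replicate above 2-fold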;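 further: Ring1 transcript normalised to actin housekeeping signal by TaqMan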
# esBAF Fgf4 qPCR – Fgf4 mRNA decrease in mouse ESCs, confirmation, esBAF inhibitor project, cell-based, mouse ESC, RT-qPCR, cherry-pick. shares compounds with esBAF inh. hit rate 4% among 550. mouse ESC E14, Fgf4 mRNA qPCR fold change; stronger effect = lower value. Fgf4 expression fold change at 33 µM;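 active means Fgf4 expression under 0.8 fold of control in both repeat measurements at one or both tested doses; inconclusive means under 0.8 fold in just a single repeat measurement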;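 further: Fgf4 transcript normalised to actin in duplex TaqMan qPCR; cells exposed to compound for 24 h before lysis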
# esBAF Bmi1 qPCR – esBAF inhibition via Bmi1 de-repression, confirmation, cell-based, RT-qPCR, mouse ESC, single point, cherry-pick | shares compounds with esBAF inh | AID 743180, 2013 | mouse ESE14 ES cells, Bmi1 mRNA qPCR fold; stronger effect = higher value | 550 tested, under 10 active | fold change at 33 µM;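 active means Bmi1 expression fold change above 6 at either tested concentration, seen in replicate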
# A549 cytotox – A549 cell cytotoxicity, cytotoxicity control, plate reader, single point, cherry-pick; shares compounds with esBAF inh; cell viability change % (negative = cytotoxic), % at 25 µM, hits read low; 550 tested, under 10 active; AID 743188, 2013; call rule not given here
# HepG2 tox SP – HepG2 cell cytotoxicity, cytotoxicity control, plate reader, single point, cherry-pick | shares compounds with esBAF inh | stronger effect = lower value | activity change, negative = inhibition, % at 25 µM | hit rate 4% among 550 | AID 743189, 2013; in the data active means activity change below about -50%
# HEK293 tox SP – HEK293 cell cytotoxicity, cytotoxicity control, plate reader, single point, cherry-pick; hit rate 3% among 550; activity change, negative = inhibition, % at 25 µM, hits read low; shares compounds with esBAF inh; AID 743190, 2013; in the data active means activity change below about -38%, passing the limit was not always enough
# An asterisk follows results filed as active; ? = inconclusive; / = no result shown.
SMILES,MITF TRPM1 inh,MITF TRPM1 HTS,Statin myotox sup,Wnt act,LMP1 NFkB inh,esBAF inh,Ring1 derepress,esBAF Fgf4 qPCR,esBAF Bmi1 qPCR,A549 cytotox,HepG2 tox SP,HEK293 tox SP
CCCOc1ccc(NC(=O)C2CC(=O)N/C(=N/N=C(C)/C=C/c3ccc(N(C)C)cc3)S2)cc1 (configuration not stated),-56,58,7,/,-10,59*,0.95,0.9,1.3,-2,-19,-4
CC(C)Sc1nc2c(c(=O)[nH]c(=O)n2C)n1CCc1ccccc1,-5,5,14,-2,-1,1,/,/,/,/,/,/
COc1ccc(OCc2cc(C(=O)NC(C)c3csc(C)n3)no2)c(Cl)c1 (configuration not stated),-63,64,-3,29,-22,66*,1.2,0.83,1.2,-4,-29,-12
c1ccc(-c2nnc3oc(-c4cccs4)nn23)cc1,/,/,-25,-1,0,166*,1.2,?,2.8,-9,-39,-12
COc1ccc(-c2nc(C#N)c(NC(C)C)o2)cc1,-72,74,-7,15,-23,67*,1.1,1,1.6,-4,-35,-9
CC(C)Cc1cc(C(=O)Nc2ccc(Br)cc2)no1,-108,111*,13,37*,-29,69*,0.92,0.96,1.7,0,29,-19
O=C(O)c1ccc(N/N=C/c2cccc3nccnc23)cc1,-52,49,-32,23,-12,65*,1.2,0.85,1.8,-13,-29,6
O=C(NC1CCCCC1)c1cc(-c2cccc(Cl)c2)on1,-97,95*,-2,17,-37,60*,1.2,?,1.8,-10,-8,-4
Cc1ccc(NS(=O)(=O)c2ccc3c(c2)NC(=O)CO3)cc1C,1,-1,3,0,2,1,/,/,/,/,/,/
C/C(=N/NC(=O)OC(C)(C)C)c1ccco1,-35,41,/,?,0,/,/,/,/,/,/,/
O=C1C2C3C=CC(C4CC34)C2C(=O)N1/N=C/c1ccc(-c2ccc([N+](=O)[O-])cc2)o1 (configuration not stated),19,-19,/,-2,-3,3,/,/,/,/,/,/
COc1cccc(CNC(=O)c2cccc(NC(=O)CC3SC(N4CCCCC4)=NC3=O)c2)c1 (configuration not stated),27,-23,3,-2,3,-2,/,/,/,/,/,/
COc1cccc(NC(=O)C(=O)NCC2CCCN2S(=O)(=O)c2cccs2)c1 (configuration not stated),/,/,-4,-3,-26,62*,0.97,0.93,1.2,-14,-23,-18
COc1cc(/C=C2/C(=N)N3N=C(CC(=O)N4CCOCC4)SC3=NC2=O)ccc1OCc1ccc(F)cc1,-73,69,5,21,-24,48*,1.5,0.9,1.3,-7,-9,-10
O=C(c1cc(COc2ccc(-n3cncn3)cc2)on1)N1CCCC1,3,-4,3,1,-1,9,/,/,/,/,/,/
CC(=O)Nc1ccccc1NC(=O)c1ccc2c(c1)OCO2,/,/,6,2,0,-7,/,/,/,/,/,/
O=C(C[C@@H]1CC[C@@H]2[C@H](COC[C@H](O)CN2S(=O)(=O)c2ccccc2)O1)NCC1CCCCC1,/,/,11,/,/,1,/,/,/,/,/,/
COc1ccc(-c2nc(Cc3ccc(Cl)cc3)no2)cc1OC,-2,1,/,/,4,/,/,/,/,/,/,/
COc1cccc(-c2cc(C(=O)NC3CCCCC3)no2)c1,-109,115*,-51,4,-31,59*,1.2,0.88,1.4,-4,-18,-6
Nc1cc2c3ccccc3ccc2c2ccccc12,-2,-2,-3,3,-48,79*,0.64*,0.48*,37*,-11,-20,-119*
c1cncc(-c2csc(-c3cccnc3)n2)c1,-28,25,-1,2,-7,36,/,/,/,/,/,/
CCC(=O)Nc1cccc(-c2nnc(-c3ccccc3)o2)c1,-96,100*,-6,1,-11,74*,1.2,1.1,1.2,-11,15,-1
O=C1CC(c2ccccc2)CN1Cc1ccccc1 (configuration not stated),-8,7,17,/,1,-3,/,/,/,/,/,/
O=C1[C@@H]2[C@H](C(=O)N1C[C@@H](COCc1ccccc1)Oc1cccc3c1S(=O)(=O)N(CCc1ccc(F)cc1)C[C@H](COCc1ccccc1)O3)[C@@H]1C=C[C@H]2C1,/,/,/,-4,/,/,/,/,/,/,/,/
Nc1cccc(N=[N+]([O-])c2cccc(N)c2)c1,-41,39,4,2,-21,77*,1.4,1.2,1.5,-3,-18,-7
SMILES,MITF TRPM1 inh,MITF TRPM1 HTS,Statin myotox sup,Wnt act,LMP1 NFkB inh,esBAF inh,Ring1 derepress,esBAF Fgf4 qPCR,esBAF Bmi1 qPCR,A549 cytotox,HepG2 tox SP,HEK293 tox SP
c1ccc(-c2nc3c(ccc4ccccc43)[nH]2)nc1,-15,17,-109,/,-29,100*,0.95,1.1,3.1,-6,-13,-8
Cc1cc(C)cc(OCc2nnc(SCC(=O)c3ccc(Br)cc3)o2)c1,-3,/,9,-1,-1,-18,/,/,/,/,/,/
COc1ccc(C(=O)N/C(=C/c2cccs2)c2nc3ccccc3[nH]2)cc1OC,-6,7,/,/,-5,/,/,/,/,/,/,/
Cc1ccc(CN2CC(C(=O)Nc3cc(C)ccn3)CC2=O)cc1 (configuration not stated),-23,22,-7,?,-13,72*,0.58,0.44*,3.5,3,-21,-9
CS(=O)(=O)c1ccc(Cl)c(NC(=O)COC(=O)CCN=C2NS(=O)(=O)c3ccccc32)c1,8,-6,-5,0,2,6,/,/,/,/,/,/
CCCc1cc(C(F)(F)F)c(C#N)c(=O)[nH]1,-6,3,-2,0,-20,0,/,/,/,/,/,/

# Bioassay records deposited in PubChem by Broad Institute.
